The values below come from PubChem BioAssay (NCI).

SMILES strings stand for the structures. This is part of a sample that, as a whole, favours compounds with a hit. Of some 83,000 tested, about 20% had one in any assay.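 Treatment: one concentration, 48 hours, 96-well format. Scoring: percent growth, with anything below 10 considered active.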 The source made the active and inactive calls.

One assay deals with SK-MEL-5 melanoma. As to the kind of experiment: NCI-60 one-dose screen, 48 h (100 = growth as untreated, 0 = no growth, -100 = all killed). The conditions noted are these: 10 µM unless noted.
Take `COc1cccc(Nc2nc(SC)nc(-c3cccc([N+](=O)[O-])c3)c2C#N)c1`: the growth is 87.2% (inactive).
On the same count and under the same terms, the value for `CSc1nc(NCCO)c(C#N)c(-c2cccc([N+](=O)[O-])c2)n1` was 97.2% (inactive).
On to `Cn1c(O)c(N=NC(=O)c2cc(-c3ccccc3)on2)c2ccccc21`, for which the growth was 99.3% (inactive).
`CSc1nc(Nc2cccc(NC(=O)/C(C#N)=C/c3c(Cl)cccc3Cl)c2)c(C#N)c(-c2cccc([N+](=O)[O-])c2)n1`: the growth was 49.6% (inactive).
Still for that read-out and setting: the result for `COc1ccc(-c2nc3ccc(-c4nc5ccc(N6CCN(c7ccccc7)CC6)cc5[nH]4)cc3[nH]2)cc1OC` reads 43.4% (inactive); that for `O=C(N=Nc1c(O)[nH]c2ccccc12)c1cc(-c2ccccc2)on1`, 100% (inactive).
Turning to `O=C1CC(=NCC(=O)n2c(-c3ccccc3)nc3ccccc32)NN1`, the growth was 96.6% (inactive).

Another assay deals with UACC-62 melanoma. The description is as above. The following applies: 10 µM unless noted.
Consider `C=C(C)[C@@H]1CC[C@]2(C(=O)OC)CC[C@]3(C)[C@H](CC[C@@H]4[C@@]5(C)C/C(=C/c6cccc(I)c6)C(=O)C(C)(C)[C@@H]5CC[C@]43C)[C@@H]12`, for which the growth was 96.5% (inactive).
As for `N#Cc1c(-c2ccc(Cl)cc2)nc(NN=Cc2ccco2)nc1N1CCOCC1`, the growth was 58.2% (inactive).
In the case of `C=CC(=O)Nc1cccc(Nc2nc(SC)nc(-c3cccc([N+](=O)[O-])c3)c2C#N)c1`, the growth was 65.7% (inactive).
As for `COc1ccc(/C=C/C(=O)c2ccc(O)c(CN3CCN(c4cc5c(cc4F)c(=O)c(C(=O)O)cn5C4CC4)CC3)c2)cc1`, the growth is 27.2% (inactive).
Take `COc1cc2nc(N3CCCC3)nc(Nc3ccccc3)c2cc1OC`: the growth was -76.1% (active).
For `COc1cccc(-c2nc3sccn3c2-c2ccnc(NCCNS(=O)(=O)c3ccccc3)c2)c1`, the growth is -31.3% (active).
In the case of `COc1cc(/C=C/C(=O)c2c(C)oc3nc[nH]c(=O)c23)cc(OC)c1OC`, the growth is 87% (inactive).
Turning to `C=C(C)[C@@H]1CC[C@]2(C(=O)OC)CC[C@]3(C)[C@H](CC[C@@H]4[C@@]5(C)C/C(=C/c6ccc(OC)cc6)C(=O)C(C)(C)[C@@H]5CC[C@]43C)[C@@H]12`, the growth was 99.7% (inactive).
As for `O=S(=O)(Nc1ccc(I)cc1F)c1ccc(-c2cnc(C3CC3)o2)cc1`, the growth was 32.8% (inactive).
Turning to `COc1cc2nc(N3CCCC3)nc(NCCc3ccccc3)c2cc1OC`, the growth is 94.7% (inactive).
As for `COc1ccc(Nc2nc(SC)nc(-c3cccc([N+](=O)[O-])c3)c2C#N)cc1`, the growth was 69.5% (inactive).
Same read-out and setting: the value for `COc1cc(CNc2oc(-c3ccccc3)c(-c3ccccc3)c2C#N)cc(CN2CCN(C)CC2)c1O` was 91.1% (inactive).
As for `COc1ccc(-c2nc3ccc(-c4nc5ccc(N6CCN(c7ccncc7)CC6)cc5[nH]4)cc3[nH]2)cc1OC`, the growth is 17.5% (inactive).
Still for that read-out and setting: the result for `O=C1/C(=C/c2cn(-c3ccccc3)nc2-c2ccccc2)SC(=S)N1CCc1ccccc1` reads 98% (inactive).
With `CCCN1CCN(c2ccc3nc(-c4ccc5nc(-c6ccc(OCC)cc6)[nH]c5c4)[nH]c3c2)CC1`, the growth was 51.4% (inactive).
The same measure, in the same setting: the value for `COc1cccc(-c2nc3sccn3c2-c2ccnc(NCCCNS(=O)(=O)c3cccc(F)c3)c2)c1` was -32.7% (active).
As for `Cn1c(=O)c2c(nc3n(-c4ccc(Cl)cc4Cl)c(Sc4nc(-c5ccccc5)c(C#N)c(=O)[nH]4)cn23)n(C)c1=O`, the growth is 63.2% (inactive).
The same measure, in the same setting: the value for `O=C(/C=C/c1ccccc1)c1ccc(O)c(CN2CCN(c3cc4c(cc3F)c(=O)c(C(=O)O)cn4C3CC3)CC2)c1` was 21.3% (inactive); that for `C=CC(=O)Nc1cccc(-c2nc(SC)nc(Nc3ccccc3OC)c2C#N)c1` was 75% (inactive).
On to `COc1cccc(-c2nc3sccn3c2-c2ccnc(NCCNS(=O)(=O)c3ccc(F)cc3)c2)c1`, for which the growth was -9.01% (active).
As for `COc1cc2nc(N3CCCC3)nc(NCc3ccccc3)c2cc1OC`, the growth is 97.3% (inactive).
As to `N#Cc1c(-c2ccc(Cl)cc2)nc(N/N=C/c2cccc(Br)c2)nc1N1CCOCC1`, the growth was 92.6% (inactive).
As for `CSc1nc(-c2cccc(NC(=O)CCl)c2)c(C#N)c(=O)n1C`, the growth is 60.4% (inactive).
Still for that read-out and setting: the result for `C=CC(=O)Nc1cccc(-c2nc(SC)nc(NCCc3ccc(OC)c(OC)c3)c2C#N)c1` reads 48.1% (inactive); that for `O=C(/C=C/c1cccc([N+](=O)[O-])c1)c1ccc(O)c(CN2CCN(c3cc4c(cc3F)c(=O)c(C(=O)O)cn4C3CC3)CC2)c1`, 53% (inactive).
With `COc1cc(/C=C/C(=O)c2ccc(O)c(CN3CCN(c4cc5c(cc4F)c(=O)c(C(=O)O)cn5C4CC4)CC3)c2)cc(OC)c1OC`, the growth is 59.9% (inactive).
The same measure, in the same setting: the result for `CC(C)(O)c1cn(CCCCN2C(=O)C(=O)c3ccccc32)nn1` reads 98.1% (inactive); that for `COC(=O)[C@]12CCC(C)(C)C[C@H]1[C@H]1C(=O)C[C@@H]3[C@@]4(C)c5c([nH]c6ccccc6c5=O)C(C)(C)[C@@H]4CC[C@@]3(C)[C@]1(C)CC2`, 54.5% (inactive); that for `N=C(N)c1ccc(-c2ccc(-c3ccc4ccccc4c3)s2)s1`, -6.73% (active).
Consider `C=CC(=O)Nc1cccc(-c2nc(SC)nc(NCCN3CCOCC3)c2C#N)c1`, for which the growth is 86.7% (inactive).
As to `COc1cc(C=Nc2oc(-c3ccccc3)c(-c3ccccc3)c2C#N)cc(CN2CCCCC2)c1O`, the growth was 88.4% (inactive).
Take `CC1=NN(c2nc(-c3ccc(Cl)cc3)c(C#N)c(N3CCOCC3)n2)C(=O)C1`: the growth is 13.8% (inactive).
On to `COc1cccc(Nc2nc(SC)nc(-c3cccc([N+](=O)[O-])c3)c2C#N)c1`, for which the growth was 78.5% (inactive).
`CSc1nc(NCCO)c(C#N)c(-c2cccc([N+](=O)[O-])c2)n1`: the growth is 87% (inactive).
Regarding `Cn1c(O)c(N=NC(=O)c2cc(-c3ccccc3)on2)c2ccccc21`, the growth is 98.9% (inactive).
For `CSc1nc(Nc2cccc(NC(=O)/C(C#N)=C/c3c(Cl)cccc3Cl)c2)c(C#N)c(-c2cccc([N+](=O)[O-])c2)n1`, the growth is 33.2% (inactive).
Same read-out and setting: the value for `COc1ccc(-c2nc3ccc(-c4nc5ccc(N6CCN(c7ccccc7)CC6)cc5[nH]4)cc3[nH]2)cc1OC` was 41.6% (inactive); that for `O=C(N=Nc1c(O)[nH]c2ccccc12)c1cc(-c2ccccc2)on1` was 99.6% (inactive).
On to `O=C1CC(=NCC(=O)n2c(-c3ccccc3)nc3ccccc32)NN1`, for which the growth is 94.9% (inactive).
